Out of some 310,000 compounds screened, about 14,000 (4.5%) showed an effect of 50% or more. Effects have a minus sign here. This is one part of a sample in which strong results are shown more often than they occur.
Biological target: human ether-à-go-go-related gene (hERG) potassium channel (human, UniProt Q12809)
Test: primary screen, population patch clamp on CHO cells stably expressing hERG; higher = less effect of the substance
Experimental: Briefly, Chinese hamster ovary (CHO) cells stably expressing the hERG channel were dislodged from tissue culture flasks and dispensed into PPC plates. […] During the recording, background leak currents were estimated by a 100 ms step to -80 mV from an initial holding potential of -70 mV and subtracted from the subsequent current measurement. The campaign was conducted in two phases using slight differences in recording protocol. In the first phase, the initial voltage pulse used a 100 ms step to -30 mV from a holding potential of -70 mV, a 2 s conditioning step to +25 mV, and a 2 s test step to -30 mV. During the second phase of the screen, the potential during the conditioning step was raised to +45 mV. In both phases of the campaign, a secondary voltage pulse was applied using the same parameters as the second phase initial pulse. The initial and secondary pulses were applied in the absence of compound, and upon application of 1 μM and 10 μM test concentrations. […]
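Also: peak tail current of the secondary pulse compared with the same well before compound.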

Chain of human ether-à-go-go-related gene (hERG) potassium channel (Q12809 whole entry, looked up): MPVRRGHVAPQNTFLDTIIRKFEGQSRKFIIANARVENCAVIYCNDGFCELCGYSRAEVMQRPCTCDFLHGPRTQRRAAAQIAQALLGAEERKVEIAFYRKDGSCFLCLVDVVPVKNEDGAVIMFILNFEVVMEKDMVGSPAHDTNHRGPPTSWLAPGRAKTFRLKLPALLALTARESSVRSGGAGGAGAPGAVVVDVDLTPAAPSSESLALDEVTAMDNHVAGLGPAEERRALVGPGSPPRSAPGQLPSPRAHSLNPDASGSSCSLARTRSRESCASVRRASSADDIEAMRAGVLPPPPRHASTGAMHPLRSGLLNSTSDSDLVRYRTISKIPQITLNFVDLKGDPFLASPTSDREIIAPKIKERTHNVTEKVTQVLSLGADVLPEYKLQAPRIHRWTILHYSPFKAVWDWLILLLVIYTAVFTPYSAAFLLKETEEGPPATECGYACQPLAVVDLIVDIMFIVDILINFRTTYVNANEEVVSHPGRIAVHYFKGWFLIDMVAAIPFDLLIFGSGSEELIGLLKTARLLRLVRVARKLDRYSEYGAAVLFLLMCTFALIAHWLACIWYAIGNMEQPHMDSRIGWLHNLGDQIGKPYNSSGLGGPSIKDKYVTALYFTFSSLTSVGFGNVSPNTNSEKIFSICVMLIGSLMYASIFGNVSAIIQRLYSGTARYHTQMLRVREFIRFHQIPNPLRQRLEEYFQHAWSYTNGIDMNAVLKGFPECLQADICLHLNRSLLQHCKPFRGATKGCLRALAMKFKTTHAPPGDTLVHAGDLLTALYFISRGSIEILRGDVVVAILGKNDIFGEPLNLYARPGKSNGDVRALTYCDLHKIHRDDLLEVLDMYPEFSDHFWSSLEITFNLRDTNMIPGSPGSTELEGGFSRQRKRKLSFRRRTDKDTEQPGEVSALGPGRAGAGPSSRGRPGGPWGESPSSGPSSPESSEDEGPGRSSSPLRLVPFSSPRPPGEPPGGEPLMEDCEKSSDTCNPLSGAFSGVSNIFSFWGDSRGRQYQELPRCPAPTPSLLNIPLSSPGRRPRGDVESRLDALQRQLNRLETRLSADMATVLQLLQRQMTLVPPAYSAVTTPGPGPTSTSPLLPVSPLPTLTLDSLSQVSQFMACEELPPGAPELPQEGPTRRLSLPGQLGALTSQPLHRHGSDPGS

SMILES	hERG current change (%, negative = inhibition) at 10uM
Cc1ccnc(NCc2ccccc2O)c1	14.6%
COc1ccc(NC(=O)CN(C)CCOc2ccc(Cl)cc2)cc1OC.O=C(O)C(=O)O	-17.4%
CCN1CCN(C(=O)C2CCN(C(=O)c3cc4sccc4n3CC)CC2)CC1	-2.39%
O=C(CN1CCN(Cc2ccc(Cl)cc2)C1=O)NCCCN1CCOCC1	-2.85%
COc1ccc(NC2(c3ccccc3)OC(=O)c3ccccc32)cc1 (centres unmarked)	1.2%
CC(=O)Nc1cccc(-c2cnc3ccccc3n2)c1	-9.95%
Cc1nc([N+](=O)[O-])c(N2CCN(Cc3ccccc3)CC2)n1Cc1ccccc1	-64.3%
CCN(CC)S(=O)(=O)c1cc(NC(=O)Cn2cnc3ccccc3c2=O)ccc1C	-54.8%
CCOc1cccc(CN2CCC(CCC(=O)NC3CC3)CC2)c1O	-70.3%
CC(C)C[C@H](NC(=O)c1nc[nH]c1C(=O)NCc1ccc(CNC(=O)OC(C)(C)C)cc1)C(=O)OCc1ccccc1	2.91%
CCOC(=O)N1CCN(c2ccc(F)cc2[N+](=O)[O-])CC1	-10.5%
COc1ccc(C[C@H]2CN3C(=NC[C@@H]3C(C)C)N2C[C@H](C)NC(=O)c2ccc(C)c(Br)c2)cc1	-74.5%
O=C(Nc1ccc(Cl)cc1)[C@@H]1[C@@H]2C(=O)N(c3cccc(F)c3)C(=O)[C@@H]2[C@H]2C=CC=NN21	-9.36%
CCCCOc1ccc(NS(=O)(=O)c2ccc(-n3cnnn3)cc2)cc1	-3.42%
COc1ccc(/C=C(\NC(=O)c2ccco2)C(=O)NCc2ccco2)cc1	8.89%
CSc1ccc(NC(=O)NCCCN2CCN(c3ccccc3F)CC2)cc1	-55.1%
CCN(CC)c1ccc(NC(=O)CN2CCN(CC(=O)Nc3ccc(F)cc3)CC2)cc1	-76.4%
COc1ccc(C(=O)COC(=O)CN2C(=O)C3C4CCC(C4)C3C2=O)cc1 (centres unmarked)	-17.9%
Cc1ccccc1-c1nc(CN2CCC(C(=O)NC3CC3)CC2)c(C)o1	-33%
O=C(c1ccc(-c2nc3ccccc3s2)o1)N1CCN(c2ccccc2O)CC1	11.6%
